The whole screen tested about 53,000 sequences, of which about 3,700 (7%) were called active. Only a selection was taken, and actives are over-represented in it overall. Unmarked numbers belong to inactive results.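 Rule for the calls: active = gene knockdowns whose robust z-score for IL-1 alpha signal is at least 2 or at most -2, so actives lie on both sides; inactive = the rest.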

Data on 69 sequences can be found in PubChem BioAssay AID1508600 (Functional Genomics Laboratory (NCATS/FGL), 2020).

This assay can be described thus: Components of the Cytosolic LPS Sensing Pathway: Gene Identification via Genome-wide siRNA Screen.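 Note: robust z of the log signal after scaling to non-targeting control siRNA wells of the plate.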 As to conditions: RAW264.7 macrophages, IL-1a HTRF, actives lie on both sides, screened at 100 nM (by protocol), cells primed 5 h with Pam3CSK4 first. In a few lines: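 Using IL-1a HTRF as read-out, the screen measured release from RAW264.7 cells after 48h siRNA knockdown (100 nM), 5 h Pam3CSK4 priming and 24 h cytosolic LipidA. Values were expressed relative to negative-control wells as robust z-scores.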
(In general: In TR-FRET formats the signal depends on donor and acceptor labels being close together.)
As for GGUGGUAAUUUUUCUCAGATT against Agxt2, the z-score is -1.74.
Then CCUGUUGUAUUGUUUAGCGTT against Ago2, with -0.402; and GGGCAAGAACAACUCACUUTT against 4933404G15Rik, with -2.93 (active).
Then GUCAGUAUGGAGCGAUGGGTT against Zmiz2, with 0.695; and GGAGAUGUACCACAAUGCCTT against Prss29, with -0.128.
With GGAAGAGGAGGAGUACAAGTT against Fnbp1, the z-score was -0.0804.
As for GGGCUCUGAAUUGAAGAAATT against Ralgps2, the z-score was -0.163.
As to GCUCUAGGGUCGUAAUGUUTT against Ralb, the z-score is -2.33 (active).
Turning to GGCUGGAGAAAAUGAUGAATT against Rwdd1, the z-score is -0.267.
Consider GGAAAGCUCUCAAUACCUGTT against Olfr633, for which the z-score is -0.688.
As to GCGAGAGUGAAAACAUCCATT against Fam78b, the z-score is 0.331.
Then GGACAGAUGAAGCUGCAUUTT against S100a4, with -0.422.
Then GGGAUGGCCAUAGAACAGATT against Echdc2, with -0.211; and GGUUCCAAUGCUAUUGAAUTT against Tc2n, with 0.391.
With GGAUGCUAUAAAGAAUGCCTT against Prpf39, the z-score is -1.19.
Then GGAUAUUCCCAAUUACAAGTT against Plxna3, with -0.469; and GCAGACAAAGAUCCUAUGCTT against Atp2b3, with -2.27 (active).
Then GGAGAUGAAGUUAAAGCGATT against Slc26a6, with 0.619; and GGAGUUGGUUCUGUGUUAUTT against Tcf7l2, with -0.271.
GGAGUUCUGUCCAUUUUGATT against Olfr1198: the z-score is 0.45.
Then CGUGAACGUAGAGUUUUCUTT against Fcrl5, with 3.59 (active); and GCUCAAUUUACAAAAGCCCTT against Pik3c2a, with -0.961; and CGUGGAAAAGCUAUGUGCGTT against Lif, with -0.188.
Then CCGAGUGGUUAGCUACCAGTT against Ccl24, with 2.4 (active).
Turning to GGAGACAUUCACUGUCUUCTT against Ephb4, the z-score was -0.322.
In the case of GGUAGGUCGUCGAGAAUACTT against Prss44, the z-score was 0.17.
Consider GCAUGUCGUCUGAGAAAGUTT against Pgr, for which the z-score was -0.748.
Take GGCAACAGACAAACAGCCGTT against Ugcg: the z-score was -1.54.
Then GGUUUUCUAUGGAAGAGAUTT against Igdcc4, with 0.835.
With GCAACUGGCUGAACUCUCATT against Gsdmc2, the z-score is 3.91 (active).
GGCCAUUAAAUUUAUCAACTT against Aldh3a1: the z-score is 1.61.
Then CCCAGCACUUUUUCGCUCUTT against Olfr458, with 0.959; and CCACAAUUACCCAGUAUGATT against Olfr498, with -0.939.
Then GCCGGCAGUAAAGAUUCAUTT against Cog2, with 0.938.
For the sequence CCAUAUGUGCUCACCUUUATT against Marveld2, the z-score is -0.641.
Consider GGCACUCAGGAACUUCCUGTT against Eci3, for which the z-score was -2.05 (active).
Consider GGAGAAUGGUUCAUAUCUGTT against Trmt44, for which the z-score was -0.849.
In the case of GGUAUGCUAACAGAACACGTT against Nr1h4, the z-score was 3.15 (active).
Then GGGUUGAUUGACGAAGCCATT against Fga, with -1.75.
Then GCGGACAUGAGUUUGAAUGTT against Bnipl, with -0.858; and GCGGAAGUCGAAUCUGUCUTT against Aga, with -1.45; and GGUCAACAGUUACAUCGAGTT against Vps33a, with 0.273.
Then GGAAAUACGGCAGAACCCUTT against Kcnk9, with -2.54 (active); and GGACGGGAUUGAGCCUAUGTT against Eif4e, with 1.65; and GGAACCGCUGAUGCUUAAGTT against Ctsl, with -0.726.
Consider GGACAAGUCCUUUGCUGUGTT against Zmynd8, for which the z-score was -1.35.
Then CGUAAACAUUUCCUUCUACTT against Dmbt1, with -0.718.
Take GGAUUUGACCAGUAUAAGUTT against Ptgs2: the z-score is -1.05.
Then GGACUAUGUGGCCCAGUGUTT against Nat8f5, with -1.11.
For the sequence “GGAAGGAAGCUAAAAAACGTT against Gnl3”, the z-score is 2.24 (active).
Then GGUGUCCGUAAAUGGAGUGTT against A430033K04Rik, with 0.809; and GGAAAAUUACAGAAUUGGATT against Dnali1, with 0.323; and CCAGAGUUCUGGGAUUCCATT against Cyp2c66, with -0.948.
Then GGCCUCAAGUUGCUAUGCCTT against Mlxipl, with -0.2.
Then AGUCUUCACGUUUCAUUUATT against Olfr1195, with 0.32.
As for GCUUCUAAUUGGAGAUUGCTT against Bex3, the z-score is -1.39.
Then UGUGGUCUUAGAAUCUAGCTT against Tdpoz3, with 4.49 (active); and GGACCUUCCAGCAAGAUUUTT against Rnf13, with 0.28.
For “GGGCUAAAGCCUUCAACACTT against Olfr923”, the z-score is 0.315.
Take CCCAUGCUUAUUACCGAGATT against Rab37: the z-score is 0.0517.
Then GGUGAUUGCUGAAGACGAGTT against Fbxw8, with -0.172; and GGUCAUCAGCUUGUAACCATT against Mmadhc, with -1.37; and GGUUCAAGUGCAUUGCUUCTT against Rab34, with 0.979.
With GGAAUUAAGAAGACAAUUCTT against Emc2, the z-score was -1.22.
As to GCUACUAUCACAUAUGCACTT against Olfr1122, the z-score is -2.09 (active).
Then GGAAGGAAAACCUUUCAACTT against Cyp2j6, with 0.975.
Turning to GGUCCAAUGGAUUUUGUUUTT against Pxdc1, the z-score was 2.06 (active).
Then GCUAUCUCUGCUAAUAAAGTT against Col6a1, with -0.203; and GCAGUCGCUUUGUUUUAUATT against Olfr1204, with -0.225.
